Experimental data from PubChem BioAssay AID1631 (National Center for Advancing Translational Sciences (NCATS), 2009).
About 890 (0.34%) of roughly 260,000 compounds were called active. Entries that show only a call come without a potency. Inconclusive results (about 1%) are left out. For the sample, actives were picked, then their nearest neighbours and some compounds at random. Unmarked numbers belong to inactive results. Calls come from the whole dose curve; as a rule, active = well fitted activation curve with a large enough effect; inconclusive = small, poorly fitted or top-dose-only effect; inactive = no such curve, though single readings can be large or run the other way.
Note: nearly all actives have a fitted effect of over 55% in size.
Potency is the fitted concentration of half-maximal effect.

The compounds below were run against Pyruvate kinase PKM (Homo sapiens) (UniProt P14618) (assay: qHTS Assay for Activators of Human Muscle isoform 2 Pyruvate Kinase). Settings: purified PKM2, Kinase-Glo ATP luminescence; Potency: activation; series mostly up to 57.5 µM.
Pyruvate kinase PKM (Homo sapiens), sequence (P14618 whole entry, looked up, canonical isoform): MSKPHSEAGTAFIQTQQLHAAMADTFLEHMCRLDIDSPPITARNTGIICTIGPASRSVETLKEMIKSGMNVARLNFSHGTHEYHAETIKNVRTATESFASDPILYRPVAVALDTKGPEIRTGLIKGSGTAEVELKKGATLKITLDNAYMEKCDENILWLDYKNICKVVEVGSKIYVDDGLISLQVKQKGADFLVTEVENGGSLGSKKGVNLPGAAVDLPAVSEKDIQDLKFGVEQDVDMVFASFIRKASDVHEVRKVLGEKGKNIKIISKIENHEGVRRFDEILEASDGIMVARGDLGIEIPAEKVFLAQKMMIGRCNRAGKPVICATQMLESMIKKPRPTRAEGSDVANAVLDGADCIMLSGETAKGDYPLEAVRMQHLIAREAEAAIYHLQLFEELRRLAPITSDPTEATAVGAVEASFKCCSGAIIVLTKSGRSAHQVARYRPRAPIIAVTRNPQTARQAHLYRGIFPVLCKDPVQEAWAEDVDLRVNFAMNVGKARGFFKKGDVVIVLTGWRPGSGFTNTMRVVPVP
Source text: NIH Chemical Genomics Center [NCGC] Matthew G. Vander Heiden, M.D., Ph.D. [Harvard Medical School, 77 Avenue Louis Pasteur, Boston, MA 02115] MLPCN Grant: 1 R03 MH085679-01 NCGC Assay Overview: Human pyruvate kinase muscle 2 (hPK-M2) enzyme was supplied as a highly purified (>95% pure) preparation from Harvard Medical School and assayed for its ability to generate ATP from ADP using phosphoenolpyruvate (PEP) as a substrate. ATP generation was detected in a coupled reaction by luciferase-mediated luminescence, an ATP-dependent process. […] The enzyme was assayed at an intermediate level of activity to screen for both inhibitors and activators.
NCGC Assay Protocol Summary: Three uL of substrate mix (at r.t.) in assay buffer (50 mM Imidazole pH7.2, 50 mM KCl, 7 mM MgCl2, 0.01% Tween 20, 0.05% BSA) was dispensed into white solid bottom 1,536 well microtiter plates so that the final concentrations of substrates in the assay were 0.1 mM ADP and 0.5 mM PEP. 23 nL of compound were delivered by a pin tool and 1 uL of enzyme mix in assay buffer (4 degree Celsius) was added. Plates were incubated at room temperature for 1 hour. Two uL of detection mix (Kinase-Glo, Promega; at 4 degree Celsius protected from light) was added and luminescence read by a ViewLux (Perkin Elmer) at 5 second exposure/plate. Data were normalized to the uninhibited and AC100 inhibition (no enzyme). To monitor activation, the first column contained a titration of the activator, NCGC00031955-01 (16-point 1:2 dilutions in duplicate starting at 57 uM) and the first 16 rows of column 4 contained 57 uM of NCGC00031955-01.
For O=c1c2ccccc2nc(/C=C/c2ccco2)n1-c1ccccc1O, the Potency was 3.98 µM (active). With Cc1nc2ccccc2c(=O)n1-c1ccc(Cl)cc1Cl the activation was -0.0497% [at 11.5 µM, 0% is enzyme alone, no compound]. In the case of O=c1c2ccccc2nc(-c2ccco2)n1-c1ccc(Br)cn1, the activation is reported as “inactive”. CCCCn1c(=O)c(C(=O)Nc2ccccc2Cl)c(O)c2ccccc21 was tested, and the activation was “inactive”. For CN(C)C(=O)Oc1ccc(NC(=O)N2CCOCC2)cc1, the activation was “inactive”.
